Results on 58 compounds are retold here after PubChem BioAssay AID652039 (The Scripps Research Institute Molecular Screening Center, 2013).

Among all 370,000 compounds or so, about 3,300 (0.89%) were called active. Shown is part of a subset that was picked to be rich in actives. Values without a mark were called inactive.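 How the source made its calls: active means activation above the mean of all tested compounds plus 3 SD, computed per campaign excluding outliers beyond control limits (cut at about 13% in these data); inactive means the rest.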

Chain of Kallikrein-7 (Homo sapiens) (P49862 whole entry, looked up): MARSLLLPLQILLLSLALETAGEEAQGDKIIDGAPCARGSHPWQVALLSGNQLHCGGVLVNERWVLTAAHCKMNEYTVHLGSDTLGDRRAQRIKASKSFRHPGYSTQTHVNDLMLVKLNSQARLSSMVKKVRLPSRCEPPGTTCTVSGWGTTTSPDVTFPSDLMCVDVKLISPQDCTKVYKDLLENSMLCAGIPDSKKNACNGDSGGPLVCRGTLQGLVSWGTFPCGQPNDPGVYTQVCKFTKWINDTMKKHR

This assay concerns the target Kallikrein-7 (Homo sapiens) (UniProt P49862). The assay is described as follows: proKLK7 zymogen activators, primary screen, biochemical, fluorescence intensity (AID 652039). Conditions: purified proKLK7, EDANS-DABCYL substrate fluorescence; at 7 µM; stronger effect = higher value; 100% is mature enzyme control, 0% vehicle.
In the case of `COc1ccc(Cn2ccc3ccc(-c4ccc5ccn(Cc6ccccc6C)c5c4)cc32)cc1`, the activation was -0.6%.

`Cc1cccc(C)c1NC(=O)C(c1cccc(F)c1)N1CCN(C)CC1` (stereo not drawn): the activation was -0.04%.

For the compound `O=C(COc1cc(Cl)c(Cl)cc1Cl)NC(=O)NC1CCCC1`, the activation is -0.16%. With `Cn1cccc1/C=N/NC(=O)CNc1cccc2ccccc12` the figure was 22.8% (active); with `COc1cc2c(cc1OC)C(Nc1ccc(S(N)(=O)=O)cc1)=NC(C)(C)C2`, 0.68%.

For the compound `O=C1Nc2ccccc2OC1CC(=O)N1CCCCCCC1` (stereo not drawn), the activation was 0.05%.

Turning to `O=C(COc1ccc2c3c(c(=O)oc2c1)CCCC3)NCC(O)c1ccccc1` (stereo not drawn), the activation was -0.24%.

`CC(C)CNc1cccc2c1S(=O)(=O)N(Cc1cn(Cc3ccccc3C(F)(F)F)nn1)Cc1ccccc1O2`: the activation is -7.19%. On to `COC(=O)[C@]12C[C@H](CC(=O)NCc3cccc4ccccc34)C(=O)N(CCc3ccc(OC)c(OC)c3)C1=C[C@H](C1CCCC1)O[C@@H]2C`, for which the activation is 0.51%.

As to `COCCCn1c(-c2cccs2)nc2nc3ccccc3nc21`, the activation is 22.9% (active). As to `CCN(CC(=O)Nc1c(F)cccc1F)C(=O)c1ccc(-c2ccc(C(C)=O)cc2)o1`, the activation is 13.8% (active). Regarding `O=C1CCC2(CCC(c3ccc(Cl)cc3)CC2)N1CCO` (stereo not drawn), the activation was -0.69%.

Take `COc1ccc(-c2cc(C(F)(F)F)nc(S(C)(=O)=O)n2)cc1OC`: the activation is 15.4% (active).

Regarding `CCOC(=O)[C@@]12CN(C(=O)OC(C)(C)C)CC=C1N(Cc1ccc(OC)cc1)C(=O)[C@H]2CC(=O)NCc1ccc(OC)c(OC)c1`, the activation was 0.61%.

As for `Cc1cccc(C(=O)Nc2c(-c3ccc(F)cc3)nc3ncccn23)c1`, the activation was 8.91%. In the case of `CN(C)Cc1c(O)ccc2occ(C(O)c3ccccc3)c12` (stereo not drawn) it was -0.59%; in that of `Cc1c(C(C)c2ccccc2O)[nH]c2ccccc12` (stereo not drawn), 0.01%.

Take `CCCOc1ccc(Oc2c(Cl)cnn(Cc3cccc4ccccc34)c2=O)cc1`: the activation is 0.98%. In the case of `C[C@@H]1C(c2ccc(F)cc2)=NN(c2ccc(Br)cc2)[C@H]1C(=O)N1CCOC1=O` it was 37.1% (active). With `CN(C)CCN1CCN(c2cc(-c3cccc(Cl)c3)nc3ccnn23)CC1` the figure was 18.8% (active). In the case of `Cc1ccc(-n2c(SCC(=O)Nc3ccc(S(=O)(=O)Nc4nccs4)cc3)nnc2-c2ccncc2)cc1` it was 0.08%. Consider `O=C(c1c[nH]c2ccccc12)N1CCC(Oc2cccnc2)CC1`, for which the activation was 0.8%. For `CC(C)(C)C(=O)Nc1cccc(-c2ccc[nH]2)n1`, the activation is 0.15%.

Take `COc1cccc2oc(CCc3ccccc3)cc(=O)c12`: the activation was 2.15%. In the case of `COC(=O)c1cnn2c(C(F)(F)F)cc(-c3ccco3)nc12` it was 23.1% (active).

As to `CN1CCCc2nc(-c3ccccc3)ccc21`, the activation is 7.88%.

Take `COc1ccc(CNC(=O)COC(=O)C(CCSC)N2C(=O)c3ccccc3C2=O)cc1` (stereo not drawn): the activation was 0.41%.

Turning to `CC(=O)Nc1ccc(OC[C@@H](O)CN2CCC(C(O)(c3ccccc3)c3ccccc3)CC2)cc1`, the activation was 0.22%. In the case of `O=C(NCC1COc2ccccc2O1)c1ccc(NC(=O)c2cc(F)ccc2F)cc1` (stereo not drawn) it was 1.38%.

For the compound `COC(=O)C1CN(CC(C)C)CCS(=O)(=O)N1Cc1ccc(F)cc1` (stereo not drawn), the activation was 0.05%. With `C=CCCC(=O)Nc1nc(C)c(-c2csc(Nc3ccc(Cl)cc3)n2)s1` the figure was -1.66%; with `COC(=O)c1cc(S(=O)(=O)N2CCN(c3ccccc3C)CC2)cn1C`, 0.47%. In the case of `C#CCNC(=O)C[C@H]1C[C@@]2(C(=O)OC)C(=C[C@H](C(C)C)O[C@@H]2C2CC2)N(Cc2ccco2)C1=O` it was 0.24%; in that of `COC(=O)C1=CN(C)C=C(C(=O)OC)C1c1ccc(Cl)cc1Cl`, 0.08%; in that of `CN(C)CC(=O)N[C@@H]1C[C@@H]2O[C@H](CO)CC[C@@H]2O[C@@H]1CCc1ccc(C#Cc2ccccc2)cc1`, 0.21%. With `CCOC(=O)c1cccc(NC(=O)CN(C)S(=O)(=O)c2ccc(-c3cocn3)s2)c1` the figure was -0.02%; with `Cc1cc(C(=O)OCC(=O)N2C(C)CCCC2C)c2ccccc2n1` (stereo not drawn), -1.23%; with `O=c1[nH]c(CN2CCOCC2)nc2scc(-c3ccccc3)c12`, -0.59%.

Regarding `CC1C/C(=N/NC(=O)c2cccs2)CC(C)(C)C1` (stereo not drawn), the activation was 0.16%. Turning to `COc1cc(/C=C/C(=O)OCC(=O)N2CCOCC2)ccc1OCC#N`, the activation was 3.33%. With `COc1cccc(Cn2cc(COC(=O)Nc3ccc(F)cc3)nn2)c1` the figure was -0.1%.

As for `O=C(O)c1cccnc1Sc1ncnc2sc3c(c12)CCC3`, the activation was 12.7% (active). In the case of `CC(CCN1CCC(C(O)(c2ccccc2)c2ccccc2)CC1)Oc1ccc(Cl)cc1` (stereo not drawn), the activation is -0.05%. In the case of `Clc1ccc2nc(-c3ccccc3)nc(C(Cl)Cl)c2c1` it was -0.5%; in that of `Clc1cccc(Cl)c1OCCOCCNCc1ccccc1`, -0.51%. In the case of `Cc1nc2ccccn2c(=O)c1NC(=O)c1cccs1` it was 0.03%; in that of `C[C@@H](Nc1nc(-c2ccccc2)nc2c1oc1ccccc12)C(=O)O`, -0.64%. With `COc1ccnc(C(=O)N2CCC(Oc3cccnc3)CC2)c1` the figure was 0.48%; with `COc1nc(N=C(N)N)nc2c(C)cccc12`, 22.7% (active). On to `C[C@H]1CCC/C=C/C(=O)c2c(O)cc(O)cc2CC(=O)O1`, for which the activation is 0.41%. Take `COc1cc2c(cc1O)C(SC)=NC(C)(C)C2`: the activation is -0.65%. In the case of `Cc1cc(=O)oc2c(C)c(OCC(=O)NCCN3CCOCC3)ccc12` it was -0.44%. With `C[C@@H](NC(=O)c1ccccc1OCC(=O)Nc1ccc(I)cc1)C(=O)N(C)Cc1ccccc1` the figure was -0.35%; with `O=C(OC1CCOC1=O)c1ccc(-c2nc3ccccc3s2)s1` (stereo not drawn), 25.6% (active); with `Cc1cccc(NC(=O)/C=C/c2ccc3c(c2)OCO3)n1`, 6.43%. With `CCOC(=O)c1c(NC(=S)Nc2ccccc2)sc2c1CCN(C)C2`, the activation is 33.8% (active). For `Cc1ccc(S(=O)(=O)Nc2ccc(F)c(S(=O)(=O)N3CCOCC3)c2)cc1`, the activation was -0.78%.

Regarding `Clc1ccc(-n2c(COc3ccccc3)nnc2SCc2nc3ccccc3[nH]2)cc1`, the activation is 0.33%.
